Results on 60 sequences are retold here after the OligoGym collection.

Targets include CRIPAK; CROT; CREG1; CRTAM; CREB5; CSGALNACT1; CSTF3; CT47A1; CSH1; CYLC1; DCPS.
Test in all cases: pooled miR-30 sensor sort-seq; sequence = guide strand
Holding throughout (conditions): shRNA
Further: reference of the scale not given here.

Turning to TTAAAAAGCCACCATGAGTAGA, in the experiment with CRIPAK, the sensor-assay potency score (higher = more potent) is -1.01.

In the experiment with CROT, TTCAAGTGAAGGAACAGGCAGT displayed a sensor-assay potency score (higher = more potent) of 0.589.

TGGTCCACCAAAGTAGTCCAGG had a sensor-assay potency score (higher = more potent) in the experiment with CREG1 of -1.37.

For TAGCATTCGGAATTGATTCATA, the sensor-assay potency score (higher = more potent) with CROT is -0.712.

As to TTTGTGCTTACAGAGTCGCTGT, in the experiment with CRTAM, the sensor-assay potency score (higher = more potent) is -0.405.

As for TAGAACATTGTATTTGAACTGA, in the experiment with CREB5, the sensor-assay potency score (higher = more potent) is -0.137.

Consider TATATCTCGTACCTTCTCTGAA, for which the sensor-assay potency score (higher = more potent) in the experiment with CROT was -0.557.

Take TATACCAGTAAACTACTCTGAA: the sensor-assay potency score (higher = more potent) in the experiment with CROT stood at 0.286.

Sequence TAGAAATAGGGCACGCCGCTGC showed a sensor-assay potency score (higher = more potent) with CREG1 of -0.314.

TTTCTTGCAGAAGTTGGTCTGT gave a sensor-assay potency score (higher = more potent) with CREG1 of 0.391.

On to TAGAGGAGTATTTCCAACTTTA, for which, in the experiment with CROT, the sensor-assay potency score (higher = more potent) is -0.214.

As for TCCACATGGGCACATGAGCAGG, in the experiment with CRIPAK, the sensor-assay potency score (higher = more potent) was -2.25.

As for ATGTACGGTAACAGCGTCTGAC, the sensor-assay potency score (higher = more potent) with CRIPAK was -0.866.

TAGAATGTACGGTAACAGCGTC yielded a sensor-assay potency score (higher = more potent) with CRIPAK of -0.204.

In the experiment with CRIPAK, AACAGCGTCTGACTCGGCCGGC yielded a sensor-assay potency score (higher = more potent) of -0.602.

As to TTGATGTCCAGATCAAACCCAC, in the experiment with CSGALNACT1, the sensor-assay potency score (higher = more potent) is -0.21.

Regarding ATATTGATGAAGTCTGACCGAT, in the experiment with CSGALNACT1, the sensor-assay potency score (higher = more potent) is -0.598.

The sequence TTCATCTGAATCCTCGTTGGGC yielded a sensor-assay potency score (higher = more potent) in the experiment with CSTF3 of 0.448.

Regarding TTAAACAATGAGTTTACTGTGA, the sensor-assay potency score (higher = more potent) with CSGALNACT1 was -0.267.

For the sequence TATAGAAGGAGCTACAACTGGG, the sensor-assay potency score (higher = more potent) with CSTF3 amounted to 0.225.

TTTGGTATCTTGCATCTTCGGA yielded a sensor-assay potency score (higher = more potent) in the experiment with CSTF3 of -0.026.

Sequence TTTCTTTGTAACTTGGTAGTTT registered a sensor-assay potency score (higher = more potent) with CSTF3 of -0.139.

The sequence TTATTCTTTGATTTTCTGCATA registered a sensor-assay potency score (higher = more potent) in the experiment with CSTF3 of -0.891.

Sequence TACTTGTTATAGTCTCTCCAGA had a sensor-assay potency score (higher = more potent) in the experiment with CSTF3 of -0.878.

Consider TTGCTGTGGAGATACTTGCGAT, for which, in the experiment with CSGALNACT1, the sensor-assay potency score (higher = more potent) is -1.14.

Take TGAACTTGTATCTATCTACTAG: the sensor-assay potency score (higher = more potent) in the experiment with CSTF3 was -0.0129.

In the experiment with CT47A1, ATTTAGTGACTTCCTCTGGGGC registered a sensor-assay potency score (higher = more potent) of -0.669.

Consider TTTAGCTAAATGAATATTGATA, for which the sensor-assay potency score (higher = more potent) with CSTF3 is -0.643.

With TACTGCATTACTTTCCACGGGG, the sensor-assay potency score (higher = more potent) with CSTF3 amounted to 0.0681.

TTTGTCTATAGGTTGATTCTGT had a sensor-assay potency score (higher = more potent) in the experiment with CSTF3 of -0.133.

TTTTCTATCCACTTCATCTTTC: the sensor-assay potency score (higher = more potent) with CSTF3 is -0.135.

In the experiment with CSTF3, TTTGCTTAGAGCATAGGTCTGT yielded a sensor-assay potency score (higher = more potent) of 0.755.

TTTGTTTCCAAGAACCTTGTAA displayed a sensor-assay potency score (higher = more potent) with CSTF3 of 0.432.

TGTTCTTTCTCTTCCTCGCCTG: in the experiment with CT47A1, the sensor-assay potency score (higher = more potent) worked out at 0.234.

As to TTGACGGTTCTCTATGAGGATG, the sensor-assay potency score (higher = more potent) with CT47A1 was -1.48.

TTGGTATCTTGCATCTTCGGAA gave a sensor-assay potency score (higher = more potent) in the experiment with CSTF3 of -0.546.

The sequence TATCTCGTGCCTGAACACCAGC gave a sensor-assay potency score (higher = more potent) with CSGALNACT1 of -0.848.

Sequence TATTGATGAAGTCTGACCGATA showed a sensor-assay potency score (higher = more potent) with CSGALNACT1 of -0.823.

TAAATCAATGTGCAAAACCTTC: in the experiment with CSTF3, the sensor-assay potency score (higher = more potent) is -1.01.

TTGTTTTTTCTCAAGAACCATG showed a sensor-assay potency score (higher = more potent) with CSTF3 of -1.15.

In the experiment with CSH1, TACTCGGGCACCTAGAAGCCAC returned a sensor-assay potency score (higher = more potent) of -1.13.

Regarding TTCTTCTTCAATAAAGTGCTTA, in the experiment with CSTF3, the sensor-assay potency score (higher = more potent) was -0.0244.

On to TTGATCATCGGATTAACACAAC, for which, in the experiment with CSTF3, the sensor-assay potency score (higher = more potent) is -0.951.

Sequence TAGCTGCTAGCTTAGCACGGGA came in with a sensor-assay potency score (higher = more potent) with CSTF3 of -0.406.

In the experiment with CSGALNACT1, TTAGCTGTGCAATACCACCTTC displayed a sensor-assay potency score (higher = more potent) of -0.0505.

For TTCCATTCCAATTTTATCCAGT, the sensor-assay potency score (higher = more potent) in the experiment with CSTF3 was -0.0677.

As to TGTTTTCTGCATCCTTCTCTTT, in the experiment with CT47A1, the sensor-assay potency score (higher = more potent) was -1.05.

Take TTGGACTGCATGCACATCTTGT: in the experiment with CSGALNACT1, the sensor-assay potency score (higher = more potent) is -0.464.

With TAATTCAGTTACTTCCACCTGG, in the experiment with CSGALNACT1, the sensor-assay potency score (higher = more potent) is 0.629.

The sequence TAGAGCATAGGTCTGTTCCGTA registered a sensor-assay potency score (higher = more potent) with CSTF3 of 0.181.

In turn, TATGAGGATGTGGTCGTTGTGA returned a sensor-assay potency score (higher = more potent) in the experiment with CT47A1 of -0.634.

As for TTCTGGTATCTTCTCTTGCTTT, the sensor-assay potency score (higher = more potent) in the experiment with CSTF3 was -0.975.

Sequence TTGAATGCTGTAAACCGTCTTT showed a sensor-assay potency score (higher = more potent) with CSTF3 of -0.262.

Take TATTAGTACAAACCATTCCTTC: the sensor-assay potency score (higher = more potent) with CSGALNACT1 is -0.885.

Sequence TTAAATTTCATAAACTACCAGT yielded a sensor-assay potency score (higher = more potent) with CSGALNACT1 of -0.16.

For TTCCTCGCCTGCAGCATCTTGG, the sensor-assay potency score (higher = more potent) with CT47A1 was -0.775.

As to TCGGATTAACACAACCTCGTTG, the sensor-assay potency score (higher = more potent) with CSTF3 is -0.511.

As for TTTTTCTTAACTTTCTTTGAAT, in the experiment with CYLC1, the sensor-assay potency score (higher = more potent) is -0.75.

The sequence TTTATCATTTGTACCTCTCTGG returned a sensor-assay potency score (higher = more potent) with CYLC1 of 0.594.

In turn, TTCTGCAGTCTGAAGCCGGAGA came in with a sensor-assay potency score (higher = more potent) with DCPS of -0.8.
